Bioassay records (PubChem)
KLK7 zymogen act: proKLK7 (human) activation, primary screen; P49862; purified proKLK7, EDANS-DABCYL substrate fluorescence; 100% is mature enzyme control, 0% vehicle; activation, % at 7 µM; hit rate 0.9% among 370,000;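 active means activation above the mean of all tested compounds plus 3 SD, computed per campaign excluding outliers beyond control limits, cut at about 13% in these data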
ADAM10 inh: inhibits human ADAM10 | O14672 | hit rate 0.62% among 370,000 | inhibition, % at 7 µM | recombinant ADAM10, EDANS/DABCYL FRET peptide cleavage, 3 h;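 active means inhibition above a per-campaign cutoff equal to the mean of compounds falling between control-based bounds plus 3 SD, cut at about 20% in these data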;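 further: 0% = DMSO wells while the 100% control is not disclosed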
FAS TE block: FAS thioesterase (human) inhibition; P49327; inhibition, % at 15 µM; recombinant FAS-TE, OMFH fluorogenic substrate, fluorescence endpoint; hit rate 0.67% among 360,000;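 active means compounds whose normalised, plate-corrected inhibition of enzyme fluorescence in the single-dose primary screen is 50% or more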;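 further: 0% = DMSO with enzyme and 100% = substrate without enzyme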
ADAM17 inh: inhibits human ADAM17 | recombinant ADAM17, EDANS/DABCYL FRET peptide cleavage | inhibition, % at 6.95 µM | hit rate 0.83% among 370,000 | AID 720648 | P78536;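 active means inhibition above the mean of compounds lying between control limits plus 3 SD, set per campaign, cut at about 8.5% in these data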;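 further: 0% = DMSO-only wells as the low control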
Target sequence (P78536 215-824 limits assumed): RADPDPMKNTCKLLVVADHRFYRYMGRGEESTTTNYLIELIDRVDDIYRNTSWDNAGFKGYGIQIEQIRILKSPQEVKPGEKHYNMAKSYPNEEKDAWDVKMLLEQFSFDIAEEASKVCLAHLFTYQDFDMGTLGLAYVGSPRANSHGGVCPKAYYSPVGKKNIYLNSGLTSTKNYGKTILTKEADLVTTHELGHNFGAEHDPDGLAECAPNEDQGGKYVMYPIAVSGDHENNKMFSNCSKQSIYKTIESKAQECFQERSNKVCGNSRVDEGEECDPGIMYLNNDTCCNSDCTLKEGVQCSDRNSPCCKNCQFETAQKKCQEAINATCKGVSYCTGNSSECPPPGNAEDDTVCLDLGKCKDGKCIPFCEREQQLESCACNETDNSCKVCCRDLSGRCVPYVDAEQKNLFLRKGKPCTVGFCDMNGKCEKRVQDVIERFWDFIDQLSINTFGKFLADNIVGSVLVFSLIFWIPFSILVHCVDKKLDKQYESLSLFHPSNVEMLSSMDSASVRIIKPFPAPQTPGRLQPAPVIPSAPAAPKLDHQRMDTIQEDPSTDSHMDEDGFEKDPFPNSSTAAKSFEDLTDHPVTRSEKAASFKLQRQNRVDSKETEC
GRIN3A LBD mod: modulators (binders) of human NR3A ligand-binding domain | NR3A LBD differential scanning fluorimetry, Tm shift; 0% = protein alone, 100% = glycine-bound protein | Tm shift relative to glycine control, % at 25 µM | hit rate 2.5% among 340,000;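 active means melting temperature shift of at least 10% of the positive control shift, at one fixed dose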
proKLK7 act conf: proKLK7 activation, confirmation. activation, % at 7 µM. shares compounds with KLK7 zymogen act. AID 686949. purified proKLK7, EDANS-DABCYL substrate fluorescence; scaled: vehicle 0, mature enzyme 100. hit rate 68% among 3,200;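 active means activation, as change over the incubation, above the mean of all tested compounds plus 3 SD, cut at about 13% in these data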
EDANS interfere: optically interferes with EDANS-DABCYL signal, flagging KLK7 hits; shares compounds with KLK7 zymogen act; EDANS-DABCYL substrate fluorescence interference, no enzyme, 4 h; solvent 0%, active enzyme control 100%; activation, % at 7 µM; hit rate 80% among 3,200; AID 686952;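 active means activation above the all-compound mean plus 3 SD, ignoring values outside control-based bounds, cut at about 4.8% in these data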;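 further: value is the 4 h activation minus the activation read at time zero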
Active calls of the source: *. Shown are actives, neighbours in structure and some others; about 4.6% of the full set was active somewhere.

For COc1ccc(NC(=O)c2ccc(N(C)S(C)(=O)=O)cc2)cc1OC the results were KLK7 zymogen act 0.2, ADAM10 inh -4.9, FAS TE block -7.8, ADAM17 inh 0.4 and GRIN3A LBD mod 0.1.
Screening COC(=O)[C@H](C(C)C)N(Cc1cn(Cc2ccc(C)cc2)nn1)S(=O)(=O)c1ccc(F)cc1Br returned KLK7 zymogen act 0.3, ADAM10 inh 2.3 and ADAM17 inh 1.8.
O=C(O)c1ccc(-c2nc(-c3ccccc3)cs2)cc1 was read as KLK7 zymogen act 0.2, ADAM10 inh -109.5, FAS TE block -3.6, ADAM17 inh -37.9 and GRIN3A LBD mod 3.0.
Cc1ccccc1-c1cccc2[nH]c3c(c12)CCN1C(=O)[C@H]2[C@H](C)ON(C)[C@H]2C[C@@H]31 was read as KLK7 zymogen act -33.9, ADAM10 inh inactive and ADAM17 inh -146.6.
Screening COc1c2ccoc2nc2c(OC)c(OCC(O)C(C)(C)O)ccc12 (stereo unspecified) returned KLK7 zymogen act 21.8*, ADAM10 inh inactive, FAS TE block -7.2, ADAM17 inh -382.5, GRIN3A LBD mod 0.9, proKLK7 act conf 40.8* and EDANS interfere 38.9*.
`O=c1c2cc(N3CCOCC3)ccc2[nH]c(=S)n1CC1CCCO1` (stereo unspecified) gave KLK7 zymogen act 31.8*, ADAM10 inh -120.0, FAS TE block 0.2, ADAM17 inh -48.0, GRIN3A LBD mod 1.4, proKLK7 act conf -16.4 and EDANS interfere 4.7*.
Cc1ccc2nc(SCC(=O)Nc3ccc4c(c3)CCC4)[nH]c2c1 was read as KLK7 zymogen act 0.2, ADAM10 inh 15.2, FAS TE block 6.2, ADAM17 inh 7.3 and GRIN3A LBD mod 0.3.
`C[C@@H]1[C@@H](O)C[C@@]2(C[C@H](O)c3cc(F)ccc3O2)O[C@H]1c1ccccc1Cl` gave KLK7 zymogen act 0.6, ADAM10 inh 6.8 and ADAM17 inh 0.0.
Screening COc1cccc(C(=O)N[C@H](C(=O)N2CCC[C@H]2C(=O)NCc2ccccc2)c2ccccc2)c1 returned KLK7 zymogen act 0.5, ADAM10 inh 0.0 and ADAM17 inh -4.3.
`CC(=O)Nc1ccc(S(=O)(=O)NCCc2cn3nc(C)c(C)nc3n2)cc1` gave KLK7 zymogen act 16.4*, ADAM10 inh inactive, FAS TE block -2.5, ADAM17 inh -194.2, GRIN3A LBD mod 2.3, proKLK7 act conf 61.8* and EDANS interfere 55.2*.
For COc1c2ccoc2nc2c(OC)c(OC[C@@H](O)C(C)(C)O)ccc12 the results were KLK7 zymogen act 24.4*, ADAM10 inh inactive, FAS TE block -5.4, ADAM17 inh -379.8, GRIN3A LBD mod 0.6, proKLK7 act conf 37.0* and EDANS interfere 40.4*.
For CCCOc1ccc(-c2c(C(=O)N/N=C/c3ccc(OC)cc3)nnn2-c2nonc2N)cc1 the results were KLK7 zymogen act 56.7*, ADAM10 inh 4.3, FAS TE block 16.5, ADAM17 inh 2.5, GRIN3A LBD mod 10.4*, proKLK7 act conf -462.5 and EDANS interfere -364.7.
N=c1c(C(=O)NCC2CCCO2)cc2c(=O)n3ccccc3nc2n1Cc1ccco1 (stereo unspecified) was read as KLK7 zymogen act 15.1*, ADAM10 inh inactive, FAS TE block 1.1, ADAM17 inh -246.0, GRIN3A LBD mod 0.8, proKLK7 act conf 41.1* and EDANS interfere 37.9*.
Cc1nn(C)c(Cl)c1NC(=O)OCc1ccc(Cl)cc1Cl was read as KLK7 zymogen act 0.4, ADAM10 inh 5.8, FAS TE block 1.8, ADAM17 inh -0.5 and GRIN3A LBD mod -2.8.
For CCN1CCSc2ccc(C(=O)NCc3cccc(F)c3)cc21 the results were KLK7 zymogen act 15.7*, ADAM10 inh inactive, FAS TE block 14.1, ADAM17 inh -437.5, GRIN3A LBD mod 0.1, proKLK7 act conf -56.0 and EDANS interfere -36.2.
Screening CC1=CC(c2ccccc2)n2nc(N3C(=O)c4ccccc4C3=O)nc2N1 (stereo unspecified) returned KLK7 zymogen act 17.0*, ADAM10 inh inactive, FAS TE block -8.9, ADAM17 inh -472.1, GRIN3A LBD mod -2.8, proKLK7 act conf 8.3 and EDANS interfere 8.0*.
Screening COc1ccccc1Oc1c(C)oc2c(CN3CCOCC3)c(O)ccc2c1=O returned KLK7 zymogen act 189.2*, ADAM10 inh inactive, FAS TE block -6.9, ADAM17 inh inactive, GRIN3A LBD mod -3.4, proKLK7 act conf 42.2* and EDANS interfere 48.6*.
Cc1cccc(N=C2NC(=O)/C(=C/c3cccn3C)S2)c1 was read as KLK7 zymogen act 0.5, ADAM10 inh -3.2, FAS TE block -4.5, ADAM17 inh -2.1 and GRIN3A LBD mod 5.1.
Screening CN(N=Cc1ccc2c(c1)OCO2)C(=O)c1ccccc1N returned KLK7 zymogen act -0.5, ADAM10 inh -8.0 and ADAM17 inh -1.7.
`O=S(=O)(Nc1cccc(-c2cn3cccnc3n2)c1)c1ccccc1` gave KLK7 zymogen act 70.0*, ADAM10 inh inactive, FAS TE block -4.8, ADAM17 inh inactive, GRIN3A LBD mod -0.1, proKLK7 act conf 14.9* and EDANS interfere 17.7*.
COc1c2ccoc2nc2c(OC)c(OCC(OC(C)=O)C(C)(C)O)ccc12 (stereo unspecified) was read as KLK7 zymogen act 18.5*, ADAM10 inh inactive, FAS TE block -3.8, ADAM17 inh -355.8, GRIN3A LBD mod -3.1, proKLK7 act conf 13.3* and EDANS interfere 13.4*.
CC(C)N1CCCCC(NC(=O)c2c(F)cccc2F)C1=O (stereo unspecified) was read as KLK7 zymogen act 0.8, ADAM10 inh -1.7 and ADAM17 inh 0.3.
For Cc1ccc(C#N)c(SCC(=O)Nc2nccs2)n1 the results were KLK7 zymogen act 130.4*, ADAM10 inh -183.4, FAS TE block -4.0, ADAM17 inh -60.4, GRIN3A LBD mod 1.6, proKLK7 act conf 209.0* and EDANS interfere 182.4*.
Screening N=c1c(C(=O)NCc2ccc(F)cc2)cc2c(=O)n3ccccc3nc2n1Cc1cccnc1 returned KLK7 zymogen act 26.3*, ADAM10 inh inactive, FAS TE block -9.9, ADAM17 inh inactive, GRIN3A LBD mod -4.1, proKLK7 act conf -5.5 and EDANS interfere -8.1.
`Cc1ccccc1C(=O)N[C@H](C(=O)N1CCC[C@H]1C(=O)NCCc1ccccc1Cl)C(C)C` gave KLK7 zymogen act -0.8, ADAM10 inh -3.4 and ADAM17 inh -2.5.
`CC(=O)c1cc(-c2ccc(S(C)(=O)=O)cc2)c(=O)n2c1CCC2` gave KLK7 zymogen act 1.3, ADAM10 inh inactive and ADAM17 inh -153.2.
